# Assay results: ChEMBL document CHEMBL3988442, “University of Dundee, Small-Polar-MMV Screening Library” (2021)
# Target: T1, Aspartate--tRNA(Asp/Asn) ligase (Mycobacterium tuberculosis (strain ATCC 25618 / H37Rv)) (UniProt P9WFW3); note: in the data most compounds retested in dose-response had high values
# T1 sequence (whole entry): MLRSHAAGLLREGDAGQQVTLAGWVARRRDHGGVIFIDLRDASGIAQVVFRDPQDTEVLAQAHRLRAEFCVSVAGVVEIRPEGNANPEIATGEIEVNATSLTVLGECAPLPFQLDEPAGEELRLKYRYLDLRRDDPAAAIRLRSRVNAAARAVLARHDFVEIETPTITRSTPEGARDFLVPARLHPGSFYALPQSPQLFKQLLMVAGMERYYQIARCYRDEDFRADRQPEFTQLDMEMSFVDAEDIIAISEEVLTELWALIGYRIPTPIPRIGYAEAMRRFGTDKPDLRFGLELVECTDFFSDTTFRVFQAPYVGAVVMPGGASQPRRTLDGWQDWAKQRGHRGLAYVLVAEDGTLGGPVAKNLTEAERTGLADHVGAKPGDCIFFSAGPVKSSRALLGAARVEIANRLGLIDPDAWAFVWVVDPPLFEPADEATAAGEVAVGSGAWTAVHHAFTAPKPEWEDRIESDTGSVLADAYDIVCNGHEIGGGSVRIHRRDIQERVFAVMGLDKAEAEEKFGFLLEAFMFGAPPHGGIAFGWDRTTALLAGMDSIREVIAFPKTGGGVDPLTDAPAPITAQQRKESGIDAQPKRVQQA
# Test: Assay for Asp RNA synthetase-1 from Mycobacterium tuberculosis
# Format: functional
# Design: scale not given: direction of the effect not stated beside the values
# Conditions: 30 µM
row,SMILES,Percent Effect [%]
1,Cc1cnn(CC2CCCCN2C(=O)CN(C)C2CC2)c1 (stereo not given),2.98
2,O=C(c1cccc(N2CCCC2=O)c1)N1CCCC(n2cncn2)C1 (stereo not given),-4.55
3,Cc1c(C(=O)NCC2CCCO2)nnn1-c1cccc2c1CCN(C)C2 (stereo not given),3.06
4,c1ccc(-c2nc(CNC3CCc4ncnn4C3)co2)cc1 (stereo not given),-3.79
5,OCCOCCN1CCCC1c1nc2cc(F)ccc2[nH]1 (stereo not given),-5.15
6,CCN(CC)Cc1ccc(C(=O)N2CCCCC2Cn2cccn2)o1 (stereo not given),3.47
7,CCOC(=O)N1CCN(C(=O)c2sc(-c3ccc(F)cc3)nc2C)CC1,-0.364
8,Cc1ccc(CN2CC(C(=O)N3CCCC3)C3(CCOCC3)C2)s1 (stereo not given),10.8
9,Cn1c(CC2CCS(=O)(=O)C2)nnc1SCCOc1ccccc1F (stereo not given),2.75
10,c1ccc2oc(N3CCCCC3Cn3cncn3)nc2c1 (stereo not given),-2.88
11,Cc1ccc(N2CC3(COCCN(Cc4cccnc4)C3)OCC2=O)s1 (stereo not given),10.1
12,O=C1CCC2(CCN(Cc3cc(F)cc(F)c3)CC2)CN1CCO,-0.529
13,Cc1ccc(NC2CCN(C(=O)CC3CCCO3)CC2)nn1 (stereo not given),-2.07
14,Cc1cnc(CNc2c(F)cccc2-n2cccn2)o1,-2.01
15,CCN1CCC(NC(=O)CN2CCCCC2Cn2cc(C)cn2)CC1 (stereo not given),-0.102
16,CC(NC(=O)NCc1ccc(Cl)s1)c1ccccn1 (stereo not given),-0.451
17,Cc1cc(C)n(C2CCCN(C(=O)C3=NN(C)C(=O)CC3)C2)n1 (stereo not given),0.706
18,O=C(O)[C@]12CCCN(Cc3ccccc3)C[C@H]1CN(c1ncccn1)C2,6.32
19,NC(=O)c1ccc(CN2CCCC(O)C2)cc1 (stereo not given),-3.73
20,c1ccc(CN2CCCC(c3nccnc3-n3ccnc3)C2)cc1 (stereo not given),2.31

row,SMILES,Percent Effect [%]
1,Cc1cccc(Cn2ccc(NS(C)(=O)=O)n2)c1,6.96
2,Cc1cccc(-c2noc(CN3CCCC3Cn3cccn3)n2)c1 (stereo not given),-8.22
3,O=C(c1c[nH]c(=O)c(Cl)c1)N1C[C@@H]2CC[C@H](C1)N(Cc1ccccc1)C2,-1.71
4,CCS(=O)(=O)N1CCC2(CC(=O)N(c3cccc(C)c3)C2)C1 (stereo not given),2.82
5,COCCCNC(=O)CN(C)C(=O)c1cc(C)ccc1N(C)C(C)C,1.84
6,COCCN1C[C@@H]2CN(C(=O)[C@H]3CCCO3)C[C@@H]2C1=O,-1.41
7,CCCc1cc(C(=O)N2CCOC(c3nc(-c4cccs4)no3)C2)no1 (stereo not given),-0.544
8,Cc1ccc(Cn2ccc(NS(C)(=O)=O)n2)cc1,2.05
9,CC1CN(C)c2ccccc2CN1C(=O)CSc1ccncc1 (stereo not given),6.09
10,CCn1cnnc1CNC(=O)N(C)Cc1ccc2c(c1)OCCO2,14.5
11,Cc1noc(C)c1CN(C)CCC(=O)N1CCc2sccc2C1,5.92
12,CC(C)c1nccn1C1CCCN(C(=O)c2ccc3[nH]nnc3c2)C1 (stereo not given),-3.89
13,CC1CCCN(C(=O)c2csc(S(N)(=O)=O)c2)CC1 (stereo not given),0.324
14,CC(C)c1csc(C2CCCN(C(=O)c3ncccn3)C2)n1 (stereo not given),-2.21
15,CCN(Cc1ccc2c(c1)OCO2)C(=O)c1ccc(C)[nH]c1=O,0.522
16,Cc1nn(C)c(N2CCOCC2)c1CNC1CCc2ccccc2C1 (stereo not given),-2.23
17,O=S(=O)(NC1=NCN(CCc2cccs2)CN1)c1ccccc1,-3.8
18,CC(Oc1ccccc1C(F)(F)F)C(=O)NCC(N)=O (stereo not given),-3.56
19,NC(=O)c1cc(C2CCCN(C(=O)CCc3ccsc3)C2)n[nH]1 (stereo not given),-5.77
20,CN(Cc1ccc(F)cc1)C(=O)Cn1nc(-c2ccc(F)cc2)oc1=O,5.72

# Target: Shiga toxin 2 (Escherichia coli O157:H7) (UniProt P09385+P09386)
# Test: E. coli 0.157:H7 Shiga Toxin SOP - stx2 screening assay
# Format: functional
# Design: scale not given: direction of the effect not stated beside the values
# Conditions: 30 µM
row,SMILES,Percent Effect [%]
1,Cc1cnn(CC2CCCCN2C(=O)CN(C)C2CC2)c1 (stereo not given),-50.8
2,O=C(c1cccc(N2CCCC2=O)c1)N1CCCC(n2cncn2)C1 (stereo not given),17.8
3,Cc1c(C(=O)NCC2CCCO2)nnn1-c1cccc2c1CCN(C)C2 (stereo not given),-26.5
4,c1ccc(-c2nc(CNC3CCc4ncnn4C3)co2)cc1 (stereo not given),-10.8
5,OCCOCCN1CCCC1c1nc2cc(F)ccc2[nH]1 (stereo not given),-4.14
6,CCN(CC)Cc1ccc(C(=O)N2CCCCC2Cn2cccn2)o1 (stereo not given),1.31
7,CCOC(=O)N1CCN(C(=O)c2sc(-c3ccc(F)cc3)nc2C)CC1,8.24
8,Cc1ccc(CN2CC(C(=O)N3CCCC3)C3(CCOCC3)C2)s1 (stereo not given),-7.63
9,Cn1c(CC2CCS(=O)(=O)C2)nnc1SCCOc1ccccc1F (stereo not given),-10.2
10,c1ccc2oc(N3CCCCC3Cn3cncn3)nc2c1 (stereo not given),-18.7
11,Cc1ccc(N2CC3(COCCN(Cc4cccnc4)C3)OCC2=O)s1 (stereo not given),-4.57
12,O=C1CCC2(CCN(Cc3cc(F)cc(F)c3)CC2)CN1CCO,6.69
13,Cc1ccc(NC2CCN(C(=O)CC3CCCO3)CC2)nn1 (stereo not given),4.7
14,Cc1cnc(CNc2c(F)cccc2-n2cccn2)o1,-27.4
15,CCN1CCC(NC(=O)CN2CCCCC2Cn2cc(C)cn2)CC1 (stereo not given),-21.7
16,CC(NC(=O)NCc1ccc(Cl)s1)c1ccccn1 (stereo not given),-14.6
17,Cc1cc(C)n(C2CCCN(C(=O)C3=NN(C)C(=O)CC3)C2)n1 (stereo not given),17.2
18,O=C(O)[C@]12CCCN(Cc3ccccc3)C[C@H]1CN(c1ncccn1)C2,-14.8
19,NC(=O)c1ccc(CN2CCCC(O)C2)cc1 (stereo not given),-9.74
20,c1ccc(CN2CCCC(c3nccnc3-n3ccnc3)C2)cc1 (stereo not given),-2.34

row,SMILES,Percent Effect [%]
1,Cc1cccc(Cn2ccc(NS(C)(=O)=O)n2)c1,-21.6
2,Cc1cccc(-c2noc(CN3CCCC3Cn3cccn3)n2)c1 (stereo not given),28.6
3,O=C(c1c[nH]c(=O)c(Cl)c1)N1C[C@@H]2CC[C@H](C1)N(Cc1ccccc1)C2,3.61
4,CCS(=O)(=O)N1CCC2(CC(=O)N(c3cccc(C)c3)C2)C1 (stereo not given),-11.5
5,COCCCNC(=O)CN(C)C(=O)c1cc(C)ccc1N(C)C(C)C,4.69
6,COCCN1C[C@@H]2CN(C(=O)[C@H]3CCCO3)C[C@@H]2C1=O,-16.3
7,CCCc1cc(C(=O)N2CCOC(c3nc(-c4cccs4)no3)C2)no1 (stereo not given),-10.2
8,Cc1ccc(Cn2ccc(NS(C)(=O)=O)n2)cc1,-19.8
9,CC1CN(C)c2ccccc2CN1C(=O)CSc1ccncc1 (stereo not given),-6.66
10,CCn1cnnc1CNC(=O)N(C)Cc1ccc2c(c1)OCCO2,13.4
11,Cc1noc(C)c1CN(C)CCC(=O)N1CCc2sccc2C1,-16
12,CC(C)c1nccn1C1CCCN(C(=O)c2ccc3[nH]nnc3c2)C1 (stereo not given),-22.6
13,CC1CCCN(C(=O)c2csc(S(N)(=O)=O)c2)CC1 (stereo not given),-19.1
14,CC(C)c1csc(C2CCCN(C(=O)c3ncccn3)C2)n1 (stereo not given),-20
15,CCN(Cc1ccc2c(c1)OCO2)C(=O)c1ccc(C)[nH]c1=O,-16
16,Cc1nn(C)c(N2CCOCC2)c1CNC1CCc2ccccc2C1 (stereo not given),-3.73
17,O=S(=O)(NC1=NCN(CCc2cccs2)CN1)c1ccccc1,-12.6
18,CC(Oc1ccccc1C(F)(F)F)C(=O)NCC(N)=O (stereo not given),11.5
19,NC(=O)c1cc(C2CCCN(C(=O)CCc3ccsc3)C2)n[nH]1 (stereo not given),21.2
20,CN(Cc1ccc(F)cc1)C(=O)Cn1nc(-c2ccc(F)cc2)oc1=O,-25.7
